From PubChem BioAssay
The source made the active and inactive calls.

Legend:
[1] = test system: Plasmodium falciparum Sir2 (PF13_0152, Sir2A); assay: pfSir2 binders on small-molecule microarrays, primary screen, biochemical, small-molecule microarray, 635 nm fluorescence (AID 1098); conditions: small-molecule microarray binding, fluorescence 635 nm; higher = more signal;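 also: score merges spot fluorescence intensity with its signal-to-noise ratio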
[2] = small-molecule microarray binders of probe aDKK1, primary screen, biochemical, biotinylated probe, 635/667 nm fluorescence (AID 1099); conditions: higher = more signal;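 also: score merges 667nm spot fluorescence with signal to noise across triplicate slides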
[3] = small-molecule microarray binders of probe aCHRDL2, primary screen, biochemical, biotinylated probe, 635/667 nm fluorescence (AID 1100); conditions: higher = more signal
[4] = splicing luciferase reporter signal modulators, primary screen, spliceosome inhibition project, cell-based, HEK293, splice +/- reporter (AID 1101); conditions: luminescence, 24 h, higher = more signal, called active from +8 up or from −8 down;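 also: HEK293 cells carrying a splicing-competent luciferase reporter gene; test concentration not given here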
[5] = target: Fibroblast growth factor 10 (Homo sapiens) (UniProt O15520); assay: FGF10 binders on small-molecule microarrays, primary screen, biochemical, small-molecule microarray, 635 nm fluorescence (AID 1102); conditions: FGF10 binding, fluorescence 635 nm, higher = more signal
[6] = test system: glycogen synthase kinase-3 (GSK3A per assay name; protocol says GSK3B); assay: GSK3 binders on small-molecule microarrays, primary screen, biochemical, small-molecule microarray, 635 nm fluorescence, GSK3A (AID 1103); conditions: small-molecule microarray binding, fluorescence 635 nm; higher = more signal; also: the record names both GSK3A and GSK3B
[7] = target: Epidermal growth factor receptor (Homo sapiens) (UniProt P00533); assay: EGFR binders on small-molecule microarrays, primary screen, biochemical, small-molecule microarray, 635 nm fluorescence (AID 1104); conditions: EGFR binding, higher = more signal;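 also: score merges 667 nm emission intensity with spot signal to noise over triplicate slides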
[8] = target: Follistatin-related protein 3 (Homo sapiens) (UniProt O95633); assay: FSTL3 binders on small-molecule microarrays, primary screen, biochemical, small-molecule microarray, 635 nm fluorescence (AID 1105); conditions: FSTL3 binding, higher = more signal;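 also: score merges emission near 667 nm and signal to noise per printed spot across three slides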
[9] = target: Dickkopf-related protein 1 (Homo sapiens) (UniProt O94907); assay: DKK1 binders on small-molecule microarrays, primary screen, biochemical, small-molecule microarray, 635 nm fluorescence scan (AID 1106); conditions: DKK1 binding, higher = more signal;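 also: score merges emission near 667 nm with signal to noise over three replicate slides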
[10] = test system: Inhibin beta A chain (activin A); assay: INHBA (activin A) binders on microarrays, primary screen, biochemical, small-molecule microarray, 635 nm fluorescence scan (AID 1107); conditions: small-molecule microarray binding, higher = more signal;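 also: mouse activin A protein probed at 4.33 µg/mL on printed slides; score merges bound-protein fluorescence near 667 nm with spot signal-to-noise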
[11] = test system: Human papillomavirus type 1a protein E7 (residues 44-93); assay: HPV1a E7 fragment binders on microarrays, primary screen, biochemical, small-molecule microarray, residues 44-93, 635 nm fluorescence (AID 1108); conditions: small-molecule microarray binding, fluorescence 635 nm; higher = more signal;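 also: E7 fragment applied at 1 µg/mL in TBST for 1 h at 4 C; score combines spot fluorescence with its signal to noise ratio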
[12] = modulators of HCV replicon luciferase signal, primary screen, HCV replication inhibitor project, Huh7 cells, luciferase reporter (AID 1109); conditions: 48 h, higher = more signal;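 also: huh7 hepatoma cells harbouring a luciferase neomycin HCV replicon reporter; luciferase luminescence as measure of HCV replicon replication; test concentration not given here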
[13] = target: Left-right determination factor 2 (Homo sapiens) (UniProt O00292); assay: LEFTY2 binders on small-molecule microarrays, primary screen, biochemical, small-molecule microarray, 635 nm fluorescence scan (AID 1110); conditions: LEFTY2 binding, higher = more signal
[14] = target: Calmodulin-1 (Homo sapiens) (UniProt P0DP23); assay: CALM1 binders on microarrays, EGTA buffer, profiling panel, biochemical, small-molecule microarray, Cy5-labelled CALM1 (AID 1111); conditions: Cy5-CALM1 binding fluorescence, higher = more signal;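 also: labelled calmodulin applied in Tris saline Tween buffer holding calcium plus EGTA and DTT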
[15] = target: Calmodulin-1 (Homo sapiens) (UniProt P0DP23); assay: calcium-bound CALM1 binders on microarrays, profiling panel, artefact control for SMM control-protein annotation, biochemical, small-molecule microarray, Cy5-labelled CALM1, plus calcium (AID 1112); conditions: Cy5-CALM1 binding fluorescence, higher = more signal;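 also: score merges spot fluorescence with signal to noise from triplicate slides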
[16] = small-molecule microarray binders of probe aWnt5a, primary screen, biochemical, biotinylated probe, 635/667 nm fluorescence (AID 1113); conditions: higher = more signal;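 also: score merges 667 nm fluorescence intensity with signal-to-noise per printed feature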
[17] = small-molecule microarray binders of probe aShh, primary screen, biochemical, biotinylated probe, 635/667 nm fluorescence (AID 1114); conditions: higher = more signal;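 also: probe is biotin-labelled aShh protein from a stem cell growth factor screen; measures binding of labelled protein to compounds printed on the slide; score merges feature fluorescence at 667 nm with signal-to-noise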
[18] = small-molecule microarray binders of probe aNog, primary screen, biochemical, biotinylated probe, 635/667 nm fluorescence (AID 1115); conditions: higher = more signal;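 also: probe is biotinylated aNog protein used at 0.15 µg/mL for 1 h at 4 C; z-score combines 667 nm fluorescence of each spot with its signal to noise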
[19] = target: Torsin-1A-interacting protein 1 (Homo sapiens) (UniProt Q5JTV8); assay: LAP1 binders from COS7 cell lysate, primary screen, small-molecule microarray, 635/667 nm fluorescence (AID 1116); conditions: COS7-hLAP1 lysate binding, 635 nm fluorescence, higher = more signal
[20] = target: Alpha-bungarotoxin (Bungarus multicinctus) (UniProt P60615); assay: alpha-bungarotoxin binders on microarray, profiling panel, artefact control for SMM control protein annotation, biochemical, small-molecule microarray, Alexa647 label, 635/667 nm fluorescence (AID 1117); conditions: alpha-BTX-A647 binding fluorescence, higher = more signal
Chain of Alpha-bungarotoxin (Bungarus multicinctus) (P60615 whole entry, looked up): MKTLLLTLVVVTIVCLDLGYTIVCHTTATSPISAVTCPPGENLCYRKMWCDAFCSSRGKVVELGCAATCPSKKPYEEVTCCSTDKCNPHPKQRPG

Chain of Fibroblast growth factor 10 (Homo sapiens) (O15520 whole entry, looked up): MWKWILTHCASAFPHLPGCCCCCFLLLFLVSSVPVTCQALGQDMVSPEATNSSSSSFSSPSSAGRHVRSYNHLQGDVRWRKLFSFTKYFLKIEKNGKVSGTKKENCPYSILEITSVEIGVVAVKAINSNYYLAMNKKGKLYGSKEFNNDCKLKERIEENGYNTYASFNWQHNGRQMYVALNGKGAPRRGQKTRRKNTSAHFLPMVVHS
Chain of Torsin-1A-interacting protein 1 (Homo sapiens) (Q5JTV8 whole entry, looked up): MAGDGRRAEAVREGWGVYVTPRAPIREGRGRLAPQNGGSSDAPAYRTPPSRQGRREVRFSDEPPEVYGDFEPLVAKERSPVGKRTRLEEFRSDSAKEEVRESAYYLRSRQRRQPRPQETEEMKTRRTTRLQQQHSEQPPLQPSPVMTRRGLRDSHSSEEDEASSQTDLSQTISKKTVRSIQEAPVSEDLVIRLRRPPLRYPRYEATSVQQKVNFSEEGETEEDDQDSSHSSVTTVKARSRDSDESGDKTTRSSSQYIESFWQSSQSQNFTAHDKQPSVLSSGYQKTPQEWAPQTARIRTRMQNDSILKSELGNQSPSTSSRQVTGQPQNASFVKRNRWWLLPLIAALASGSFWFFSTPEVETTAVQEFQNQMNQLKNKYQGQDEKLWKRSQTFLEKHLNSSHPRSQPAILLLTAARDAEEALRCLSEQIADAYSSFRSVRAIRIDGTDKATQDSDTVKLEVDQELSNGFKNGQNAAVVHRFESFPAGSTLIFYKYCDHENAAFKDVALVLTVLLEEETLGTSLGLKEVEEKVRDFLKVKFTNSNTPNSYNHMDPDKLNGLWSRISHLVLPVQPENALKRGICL
Chain of Dickkopf-related protein 1 (Homo sapiens) (O94907 whole entry, looked up): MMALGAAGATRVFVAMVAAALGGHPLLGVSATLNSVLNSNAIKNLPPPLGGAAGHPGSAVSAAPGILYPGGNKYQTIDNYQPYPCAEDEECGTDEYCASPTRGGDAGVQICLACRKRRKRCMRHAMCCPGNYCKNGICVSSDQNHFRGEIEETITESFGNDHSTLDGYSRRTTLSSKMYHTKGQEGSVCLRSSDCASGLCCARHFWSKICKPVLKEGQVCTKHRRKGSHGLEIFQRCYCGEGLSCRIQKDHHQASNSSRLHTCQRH
Chain of Follistatin-related protein 3 (Homo sapiens) (O95633 whole entry, looked up): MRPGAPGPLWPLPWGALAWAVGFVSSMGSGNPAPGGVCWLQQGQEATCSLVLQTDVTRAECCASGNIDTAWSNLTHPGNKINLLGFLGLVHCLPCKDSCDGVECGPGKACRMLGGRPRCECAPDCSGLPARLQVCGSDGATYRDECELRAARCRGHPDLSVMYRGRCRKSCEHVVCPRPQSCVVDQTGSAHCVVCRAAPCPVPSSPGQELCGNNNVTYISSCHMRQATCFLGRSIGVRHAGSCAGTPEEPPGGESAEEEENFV
Chain of Left-right determination factor 2 (Homo sapiens) (O00292 whole entry, looked up): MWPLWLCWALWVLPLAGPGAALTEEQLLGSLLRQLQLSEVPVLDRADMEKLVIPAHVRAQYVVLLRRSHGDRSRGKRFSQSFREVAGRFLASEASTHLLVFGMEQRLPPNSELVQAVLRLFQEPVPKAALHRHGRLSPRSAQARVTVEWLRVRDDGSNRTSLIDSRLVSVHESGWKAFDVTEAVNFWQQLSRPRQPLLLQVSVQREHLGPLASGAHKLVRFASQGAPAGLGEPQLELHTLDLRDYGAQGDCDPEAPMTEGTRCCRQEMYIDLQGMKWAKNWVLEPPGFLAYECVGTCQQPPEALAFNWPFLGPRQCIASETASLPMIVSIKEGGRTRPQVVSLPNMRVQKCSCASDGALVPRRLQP
Chain of Epidermal growth factor receptor (Homo sapiens) (P00533 whole entry, looked up): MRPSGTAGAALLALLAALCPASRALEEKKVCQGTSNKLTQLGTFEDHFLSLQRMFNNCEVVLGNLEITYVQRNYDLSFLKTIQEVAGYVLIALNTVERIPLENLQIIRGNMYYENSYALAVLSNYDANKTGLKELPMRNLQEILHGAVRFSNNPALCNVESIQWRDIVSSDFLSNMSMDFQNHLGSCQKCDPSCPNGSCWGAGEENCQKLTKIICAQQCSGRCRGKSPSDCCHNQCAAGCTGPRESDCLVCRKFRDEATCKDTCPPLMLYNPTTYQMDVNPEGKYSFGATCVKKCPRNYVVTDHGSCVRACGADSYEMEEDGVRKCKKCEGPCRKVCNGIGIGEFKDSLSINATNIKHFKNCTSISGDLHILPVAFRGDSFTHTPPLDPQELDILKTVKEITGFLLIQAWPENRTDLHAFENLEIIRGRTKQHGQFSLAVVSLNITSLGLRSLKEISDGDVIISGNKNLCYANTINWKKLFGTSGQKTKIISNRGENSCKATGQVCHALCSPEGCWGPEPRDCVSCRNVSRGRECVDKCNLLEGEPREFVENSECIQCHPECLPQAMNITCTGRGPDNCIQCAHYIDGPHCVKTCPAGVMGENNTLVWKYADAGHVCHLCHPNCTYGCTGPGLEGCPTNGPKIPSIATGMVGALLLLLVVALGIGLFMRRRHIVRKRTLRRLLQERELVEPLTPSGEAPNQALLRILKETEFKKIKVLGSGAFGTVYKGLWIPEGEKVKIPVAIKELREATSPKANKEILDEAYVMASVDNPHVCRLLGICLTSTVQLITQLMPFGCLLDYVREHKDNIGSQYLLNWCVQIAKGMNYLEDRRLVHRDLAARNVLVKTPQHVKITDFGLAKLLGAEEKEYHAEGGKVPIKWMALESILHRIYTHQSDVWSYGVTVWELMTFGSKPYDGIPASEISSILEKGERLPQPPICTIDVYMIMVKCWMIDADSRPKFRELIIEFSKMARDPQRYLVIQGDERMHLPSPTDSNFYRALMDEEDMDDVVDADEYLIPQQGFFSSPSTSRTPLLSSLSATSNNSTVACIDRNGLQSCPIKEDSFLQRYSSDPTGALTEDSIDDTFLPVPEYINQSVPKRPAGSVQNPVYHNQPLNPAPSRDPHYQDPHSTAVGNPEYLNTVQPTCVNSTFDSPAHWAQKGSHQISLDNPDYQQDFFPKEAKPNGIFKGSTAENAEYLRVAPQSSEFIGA

| SMILES | composite z-score [1] | composite z-score [2] | composite z-score [3] | z-score [4] | composite z-score [5] | composite z-score [6] | composite z-score [7] | composite z-score [8] | composite z-score [9] | composite z-score [10] | composite z-score [11] | z-score [12] | composite z-score [13] | composite z-score [14] | composite z-score [15] | composite z-score [16] | composite z-score [17] | composite z-score [18] | composite z-score [19] | composite z-score [20] |
| --- | --- | --- | --- | --- | --- | --- | --- | --- | --- | --- | --- | --- | --- | --- | --- | --- | --- | --- | --- | --- |
| CN(C)C(=O)[C@@]1(Cc2ccccc2)N=C(c2ccc(OCCCO)cc2)O[C@H]1c1ccccc1N=[N+]=[N-] | 1.36 | 0.898 | 0.914 | -1.26 (inactive) | 1.36 | 1.26 | 0.189 | 0.843 | -0.237 | 0.994 | 1.42 | -2.79 | -0.0506 | 1.09 | 0.0779 | 0.178 | -0.0146 | -0.482 | 0.491 | 0.567 |
| COC(=O)[C@@]1(Cc2ccc(OC)cc2)[C@H]2c3cc(C(=O)N4CCCC4)n(Cc4ccsc4Br)c3C[C@H]2CN1C(=O)c1ccccc1 | 0.824 | 0.597 | 1.08 | 2.42 (inactive) | -0.125 | 0.386 | -0.248 | -0.246 | -0.752 | 0.741 | 1.27 | -3.66 | -0.857 | 1.1 | 0.696 | -0.0944 | -0.237 | 1.48 | 0.254 | 0.218 |
| C=CCN1C(=O)[C@]2(O[C@H](CCO)[C@@H]([Si](C)(C)c3ccc(OC)cc3)[C@@H]2C)c2cc(N3CCCCC3=O)ccc21 | 0.914 | 0.0375 | 0.0217 | -1.69 (inactive) | 0.849 | 0.549 | 0.286 | 0.918 | 0.147 | 0.247 | 1.44 | -4.11 | 0.0651 | 0.856 | 0.352 | -0.0977 | 0.147 | 0.431 | 0.957 | 1.19 |
| [N-]=[N+]=NCc1ccccc1C[C@]1(C(=O)NCC(O)CO)N=C(c2ccc(OCCCO)cc2)O[C@H]1c1ccccc1 (stereo not given in full) | -0.338 | 1.04 | 0.889 | 0.321 (inactive) | -0.337 | -0.836 | -0.886 | -0.689 | -1.37 | 0.51 | 0.722 | -1.82 | -1.84 | 1.51 | 1.24 | -0.0405 | -0.0211 | 1.06 | 0.846 | 0.19 |
| COC(=O)[C@@]1(Cc2ccc(F)cc2)[C@H]2c3cc(C(=O)N4CCCC4)n(Cc4ccc(C)o4)c3C[C@H]2CN1C(=O)c1ccccc1 | 1.55 | 0.72 | 1.02 | 3.29 (inactive) | 1.08 | 0.899 | 0.0358 | 0.596 | -0.177 | 0.87 | 1.4 | -2.32 | -0.699 | 1.48 | 0.558 | 0.319 | 0.862 | -0.632 | 0.11 | 0.948 |
| C#CCN(CC=C(C)C)[C@H](CO)c1ccccc1 | -0.383 | -0.127 | -0.209 | -1.21 (inactive) | -0.0443 | 0.81 | 0.372 | 0.0894 | 0.352 | 0.942 | 0.309 | -0.817 | 0.185 | -0.171 | -0.438 | 0.0771 | -0.279 | -0.176 | 0.455 | 0.136 |
| CCOC(=O)C[C@H]1[C@H](OC(=O)Cc2ccc3c(c2)OCO3)[C@@H](NC(=O)c2ccc3ccccc3c2)c2cc(OCCCO)ccc2N1C(=O)c1ccccc1 | 0.622 | -0.0805 | -0.205 | -0.547 (inactive) | 0.47 | 0.213 | 0.188 | 0.433 | 0.295 | 0.405 | 0.967 | -1.57 | 0.348 | 0.119 | -0.447 | -0.147 | -0.2 | -0.417 | 0.656 | 0.943 |
| [N-]=[N+]=NCc1ccccc1[C@@H]1OC(c2ccc(OCCCO)cc2)=N[C@]1(Cc1ccccc1N=[N+]=[N-])C(=O)N1CCOCC1 | 0.814 | 1.22 | 1.35 | 0.783 (inactive) | 1.33 | 1.3 | 0.248 | 0.783 | 0.231 | 0.73 | 0.841 | -1.56 | 0.404 | 1.97 | 0.995 | 0.334 | 0.686 | 2.35 | 1.44 | 1.82 |
| CN(C)C(=O)[C@@]1(Cc2ccccc2CN=[N+]=[N-])N=C(c2ccc(OCCCO)cc2)O[C@H]1c1ccccc1 | 1.67 | -0.274 | 1.01 | 0.249 (inactive) | 1.21 | 0.585 | -0.333 | -0.283 | -0.766 | 0.823 | 0.993 | -2.96 | -0.498 | 0.691 | 0.46 | 0.0077 | -0.0243 | 1.83 | 1.43 | 1.33 |
| C=C/C=C/[C@H]1C(=C)CN([C@@H](Cc2ccccc2)C(=O)OC)[C@@H]1[C@H](O)Cc1ccccc1 | -0.181 | -0.167 | 0.44 | 1.04 (inactive) | -0.557 | -0.546 | -1.23 | -0.542 | -0.306 | 0.97 | -0.784 | -0.331 | -1.09 | -0.679 | -1.1 | -0.129 | -0.138 | -0.0624 | -0.207 | -0.217 |
| COC(=O)[C@@]1(Cc2ccc(OC)cc2)[C@H]2c3cc(C(=O)N4CCCC4)n(Cc4ccccc4)c3C[C@H]2CN1C(=O)c1ccccc1 | 0.93 | 2.64 | 1.31 | -1.16 (inactive) | 1.31 | 0.472 | 0.801 | 0.413 | -0.505 | 0.651 | 1.16 | -1.76 | 0.117 | 2.3 | 0.817 | 1.29 | 2.49 | 2.87 | 0.0976 | 0.75 |
